GPT2 inh – inhibitors of human GPT2 alanine aminotransferase | Recombinant GPT2, coupled pyruvate oxidase/HRP Amplex Red fluorescence | Potency, µM (titrated, usually from 57.7 µM), for inactives: top-dose activity change, negative = inhibition, usual class: inhibitors | 100,000 tested, 0.25% active | Q8TD30; note: % is set by controls: 0 for no effect and ±100 for the full control effect; nearly all actives have a fitted effect of over 60% in size
Target sequence (Q8TD30 whole entry, looked up): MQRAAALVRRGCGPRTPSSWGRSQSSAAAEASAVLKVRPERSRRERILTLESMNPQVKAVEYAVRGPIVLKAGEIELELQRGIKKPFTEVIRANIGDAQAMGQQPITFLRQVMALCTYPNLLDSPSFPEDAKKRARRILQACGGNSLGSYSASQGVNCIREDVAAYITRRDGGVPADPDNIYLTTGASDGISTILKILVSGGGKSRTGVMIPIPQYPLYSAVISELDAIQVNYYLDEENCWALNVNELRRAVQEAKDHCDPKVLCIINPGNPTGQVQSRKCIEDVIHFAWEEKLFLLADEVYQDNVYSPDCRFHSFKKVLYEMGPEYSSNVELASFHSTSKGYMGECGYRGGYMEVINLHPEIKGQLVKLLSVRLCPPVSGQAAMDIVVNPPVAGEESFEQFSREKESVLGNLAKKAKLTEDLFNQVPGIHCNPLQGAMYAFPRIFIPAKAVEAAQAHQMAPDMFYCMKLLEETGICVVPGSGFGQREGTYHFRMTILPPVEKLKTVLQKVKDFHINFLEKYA
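Inhibition is scored from Amplex Red fluorescence generated when pyruvate oxidase and HRP act on pyruvate released by GPT2. Reactions contain 10ng/uL enzyme, 250uM a-KG and 2mM L-alanine and run 30 min at room temperature.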
hNpr1 antagonist – antagonists of human natriuretic peptide receptor Npr1. Potency, µM (highest dose often 46.3 µM), without a hit: top-dose activity change, negative = inhibition, actives largely listed as inhibitors. P16066. 76,000 tested, 1.6% active. HEK293 hNpr1 GloSensor cGMP, ANP-stimulated luminescence; calls by dose curve; note: % is set by controls: 0 for no effect and ±100 for the full control effect; nearly all actives have a fitted effect of over 60% in size
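Compound pre-incubated 30 min at room temperature on GloSensor-loaded HEK293 cells stably carrying hNpr1 and the pGS-40F cGMP biosensor. Stimulation uses hNppA at 0.1 nM final; luminescence is taken at baseline and 20 min post-agonist.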
FLuc inh – blocks purified firefly luciferase enzyme activity; Potency, µM (series often up to 115 µM), hits mostly inhibitors; 76,000 tested, 2.5% active; purified P. pyralis luciferase, luminescence, biochemical; P08659; note: % is set by controls: 0 for no effect and ±100 for the full control effect; nearly all actives have a fitted effect of over 65% in size
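Purified 10nM P. pyralis luciferase with 10uM D-luciferin and 10uM ATP in 50mM Tris acetate pH 7.5, 10mM Mg acetate, 0.01% Tween-20, 0.05% BSA. qHTS titration; luminescence read by CCD imager.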
HEK293 tox – kills HEK 293 cells. AID 1345083. HEK 293 viability, ATP luminescence (CellTiter-Glo), 48-72 h. Potency, µM (top dose mostly 115 µM), for inactives: at the highest dose activity change, negative = cytotoxicity, usual class: inhibitors. 94,000 tested, 6.6% active; note: % is set by controls: 0 for no effect and ±100 for the full control effect; nearly all actives have a fitted effect of over 60% in size
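CellTiter-Glo luminescence (cellular ATP) was read after 48 or 72 hr of compound exposure at 37 degree Celsius. Cells were HEK 293 plated at 250 cells/well.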
3T3 cytotox – cytotoxic compounds in NIH 3T3 cells. NIH 3T3 viability, CellTiter-Glo ATP luminescence, 48-72 h. Potency, µM (titrated, usually from 96.7 µM), for the others: at the top dose activity change, negative = cytotoxicity, usual class: inhibitors. 94,000 tested, 4.3% active; note: % is set by controls: 0 for no effect and ±100 for the full control effect; nearly all actives have a fitted effect of over 55% in size
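Cytotoxicity was measured by CellTiter-Glo ATP luminescence after 48 or 72 h compound exposure at 37 °C. Mouse NIH 3T3 fibroblasts were seeded at 400 cells/well and dosed by 23 nL pin transfer.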
NPR1 antag cnf – confirmation of human Npr1 natriuretic peptide receptor antagonists | Potency, µM (highest dose often 57.6 µM), for inactives: at the highest dose activity change, negative = inhibition, usual class: inhibitors | 1,400 tested, 76% active | shares compounds with hNpr1 antagonist | AID 1347044 | HEK293 hNpr1 cGMP GloSensor luminescence, ANP-stimulated; calls by dose curve; note: nearly all actives have a fitted effect of over 70% in size
NPR2 antag – antagonizes human Npr2, subtype selectivity check | 1,400 tested, 67% active | shares compounds with hNpr1 antagonist | HEK293 hNpr2 GloSensor cGMP luminescence, CNP-stimulated | Potency, µM (highest dose often 57.6 µM), inactives show top-dose activity change, negative = inhibition, most hits filed as inhibitors | AID 1347046; calls by dose curve; note: nearly all actives have a fitted effect of over 70% in size
FLuc counter – counter-screen for Npr1 antagonists: firefly luciferase inhibitors; shares compounds with hNpr1 antagonist; purified FLuc enzyme, luminescence, Km substrate; Potency, µM (top dose mostly 57.6 µM), inactives show top-dose activity change, negative = inhibition, most hits filed as inhibitors; 1,400 tested, 0.7% active; note: 0% is about no effect
GloSensor ctrl – counter-screen for Npr1 antagonists: GloSensor control cell line; shares compounds with hNpr1 antagonist; HEK293 GloSensor cGMP, SNP-stimulated, luminescence; Potency, µM (highest dose often 57.6 µM), for the others: top-dose activity change, negative = inhibition, actives largely listed as inhibitors; 1,400 tested, 69% active; calls by dose curve; note: % is set by controls: 0 for no effect and ±100 for the full control effect; nearly all actives have a fitted effect of over 70% in size
Numbers without * were called inactive; [ ] = another dose, or the depositor's remark. Sampled rows, rich in hits. Any-hit rate of the full collection: about 10%. Unless noted, calls come from the whole dose curve; as a rule, active = well fitted curve in the direction sought with a large enough effect; inconclusive = small, poorly fitted or top-dose-only effect, or another doubt; inactive = no such curve, though single readings can be large; an effect the other way counts as inactive or inconclusive. Potency is the fitted concentration of half-maximal effect.

Results for COc1ccccc1Nc1ncc2c(n1)CN(C(=O)c1cccc(N(C)C)c1)CCN2 ?
GPT2 inh: inactive; hNpr1 antagonist: 22µM*; FLuc inh: inactive; HEK293 tox: 79µM*; 3T3 cytotox: -28%[138 µM]; NPR1 antag cnf: 31µM*; NPR2 antag: 35µM*; FLuc counter: 0%[86.2 µM]; GloSensor ctrl: 25µM*

Results for O=C(c1cccc2[nH]ccc12)N1CCCN(c2cc(-c3ccc(Cl)cc3)[nH]n2)CC1 ?
GPT2 inh: inconclusive; hNpr1 antagonist: 10µM*; FLuc inh: inactive; HEK293 tox: inconclusive; 3T3 cytotox: inconclusive; NPR1 antag cnf: 15µM*; NPR2 antag: 19µM*; FLuc counter: inconclusive; GloSensor ctrl: 14µM*

Results for CCOc1ccc(CC(=O)N2CCC3(CC2)N=C(c2ccc(Cl)cc2)NO3)cc1 ?
GPT2 inh: 0%; hNpr1 antagonist: inconclusive; FLuc inh: inactive; HEK293 tox: inconclusive; 3T3 cytotox: inconclusive

How did CCn1cc(CN2CCN(C(=O)c3ccsc3)CC2)ccc1=O do in these assays?
GPT2 inh: -25%; hNpr1 antagonist: -2%; FLuc inh: inconclusive; HEK293 tox: -17%; 3T3 cytotox: -19%

How did Oc1ccc(-c2nc(C3CC3)nc3c2CCN(Cc2cccc4ccccc24)CC3)cc1 do in these assays?
GPT2 inh: -10%; hNpr1 antagonist: -24%; FLuc inh: inactive; HEK293 tox: 18µM*; 3T3 cytotox: inconclusive; NPR1 antag cnf: -27%[86.2 µM]; NPR2 antag: inconclusive; FLuc counter: 2%[86.2 µM]; GloSensor ctrl: -32%[86.2 µM]

What do the screens show for `COc1ccccc1-c1[nH]nc2ncc(C(=O)NCc3cccnc3)nc12`?
NPR1 antag cnf: 18µM*; NPR2 antag: 7µM*; FLuc counter: 1%[86.2 µM]; GloSensor ctrl: -16%[86.2 µM]

How did COc1ccc(C(=O)N2CCC3(CC2)NCCc2c3[nH]c3ccccc23)cn1 do in these assays?
GPT2 inh: inactive; hNpr1 antagonist: -4%; FLuc inh: inactive; HEK293 tox: inconclusive; 3T3 cytotox: -23%

Results for CCOc1ccccc1C(=O)N1CCc2[nH]nc(C(=O)NCCCc3ccccc3)c2C1 ?
GPT2 inh: inactive; hNpr1 antagonist: inconclusive; FLuc inh: inactive; HEK293 tox: 22µM*; 3T3 cytotox: inconclusive; NPR1 antag cnf: 24µM*; NPR2 antag: inconclusive; FLuc counter: 4%; GloSensor ctrl: 19µM*

Results for C[S+](=O)([O-])CCn1ncc2cc(OCC3CCN(c4ncc(F)cn4)CC3)ccc21 ?
NPR1 antag cnf: 13µM*; NPR2 antag: inconclusive; FLuc counter: 3%[86.2 µM]; GloSensor ctrl: 11µM*

What do the screens show for `CCOC(=O)C1=CN(CC(=O)Nc2c(C)cc(C)cc2C)S(=O)(=O)N=C1C`?
GPT2 inh: inactive; hNpr1 antagonist: 11µM*; FLuc inh: inactive; HEK293 tox: inconclusive; 3T3 cytotox: -19%; NPR1 antag cnf: 24µM*; NPR2 antag: inconclusive; FLuc counter: 0%; GloSensor ctrl: 27µM*

How did C#CCNC(=O)C1CCCN1Cc1ccc(-c2cncnc2)cc1 (stereo unspecified) do in these assays?
GPT2 inh: inactive; HEK293 tox: -18%[172 µM]; 3T3 cytotox: -13%[138 µM]

How did CN(Cc1ccc(C2CC(=O)Nc3n[nH]c(C4CCC4)c32)o1)S(C)(=O)=O (stereo unspecified) do in these assays?
GPT2 inh: -8%[11.5 µM]; hNpr1 antagonist: 5%; FLuc inh: inactive; HEK293 tox: inactive; 3T3 cytotox: inactive

Results for O=C(Cc1c[nH]c2ncc(-c3ccccc3C(F)(F)F)cc12)N1CCOCC1 ?
GPT2 inh: -6%[88.5 µM]; hNpr1 antagonist: 2µM*; FLuc inh: inactive; HEK293 tox: inconclusive; 3T3 cytotox: inconclusive; NPR1 antag cnf: 4.4µM*; NPR2 antag: 8.9µM*; FLuc counter: 1%[86.2 µM]; GloSensor ctrl: 4µM*

What do the screens show for `CC(C)(Oc1nn(Cc2cccc(Cl)c2)c2ccccc12)C(=O)NCCc1cnc[nH]1`?
GPT2 inh: 1%[88.5 µM]; hNpr1 antagonist: 22µM*; FLuc inh: inactive; HEK293 tox: inconclusive; 3T3 cytotox: inconclusive; NPR1 antag cnf: 28µM*; NPR2 antag: 25µM*; FLuc counter: 2%[86.2 µM]; GloSensor ctrl: 25µM*

What do the screens show for `Cc1cc(C)c(S(=O)(=O)N2CC(c3nc(-c4ccncc4)no3)C2)c(C)c1`?
GPT2 inh: -18%; hNpr1 antagonist: 14µM*; FLuc inh: inactive; HEK293 tox: 45µM*; 3T3 cytotox: inconclusive; NPR1 antag cnf: 24µM*; NPR2 antag: 22µM*; FLuc counter: -1%; GloSensor ctrl: 22µM*

How did O=C(Cc1cccnc1)N1CCC2(CC1)CC(N1CCN(c3ccccn3)CC1)CCO2 (stereo unspecified) do in these assays?
GPT2 inh: 3%; HEK293 tox: inconclusive; 3T3 cytotox: -24%

Results for COCc1cc(N2CCC(c3cccc(OC)c3OC)C2)ncn1 (stereo unspecified) ?
GPT2 inh: inactive[11.5 µM]; hNpr1 antagonist: 3.2µM*; FLuc inh: inactive; HEK293 tox: inconclusive; 3T3 cytotox: inconclusive; NPR1 antag cnf: 3.1µM*; NPR2 antag: 4.8µM*; FLuc counter: -2%; GloSensor ctrl: 3.1µM*

How did COc1ccccc1C(=O)N1CCCn2nc(C)c(-c3ccccc3OCc3ccccc3)c21 do in these assays?
GPT2 inh: -9%; hNpr1 antagonist: -2%; FLuc inh: inactive; HEK293 tox: inconclusive; 3T3 cytotox: inconclusive

Source: PubChem
